The supplement of paper PMC6555819

What follows are sequences tested on THRa:RXRa (NR concentration 90 nM, RXRa partner concentration 90 nM) (assay: PBM binding z-score (relative to random genomic background probes); higher = stronger binding; sequences stand for … in GC…GCGATTGACAGCGTAGAATGAAGG).
In short: (§1)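 Custom Agilent 4×180K protein-binding microarrays carried double-stranded probes, each with a 34-nt variable region. These regions held direct-repeat seeds, single-nucleotide variants, half-site ablations and random human genomic background sequences. Ligand-free nuclear receptor dimers were incubated on the arrays for 1 h, antibodies against each partner (one per run) detected binding, and scanned fluorescence was regression-normalized. Binding z-scores take the random background probes as reference.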
In the case of CGTCCAAGGTTAGAGAGGTCAGTGAATGCCGAGT, the PBM binding z-score is reported as 3.22.
With TCTAGCTGGCCAGAGGGTCACTCAAGAGGTACGG the PBM binding z-score was 1.48.
For TCTATTAGTTGAGTAGGGCAACCGAAACAGCGGA, the PBM binding z-score was -0.257.
For GGAACGAGGGCAAAGTTGAGAGCATCTGTCGACG, the PBM binding z-score was 1.53.
CCTATGAGTTGACCATAAGGGCAACCGAAGCTCG was tested, and the PBM binding z-score was 2.49.
CAAACTAGGTCACGAAAGGTCAAAGTAGAATGAC gave a PBM binding z-score of 5.12.
Work on GCTAGCAGGACATTTGGGTCACTCAATGACGGGC yielded a PBM binding z-score of 1.81.
Work on GCGACTGGGGCAAAGCAGGTTACCAAAAGGTTGG yielded a PBM binding z-score of 3.28.
For CCTAGTTCGTCAGGAGGTCACACACCGGATATGA, the PBM binding z-score was 3.92.
GCTGCTAGGTCAATTGATGGTCAGCTAAAGCTCG was tested, and the PBM binding z-score was 2.22.
Sequence TCTTGTACATCAAAGGTTAAGAAAGCCGAAGCCT has a PBM binding z-score of 1.48.
Work on ACTAGTTGGTCAGCTGACGTCACACACAATTCGG yielded a PBM binding z-score of 0.178.
With ATATGTAGGTTATCGGGTCGTTCAGTTTGCGCAT the PBM binding z-score was 1.93.
Sequence TCTTGTAGATCCATAGAGGTTAAGAAAGTGCGCT has a PBM binding z-score of 1.07.
TCTGCTAGGTCACCGATGGTCAGCTAATCTGCTA was tested, and the PBM binding z-score was 3.48.
In the case of AGTCAAAGTTCAGGACGAGCTAACGTAAAGCACG, the PBM binding z-score is reported as 1.95.
ACTATGAGTTGACTTAGGGCAACCGATACGACGC was tested, and the PBM binding z-score was 2.22.
Sequence CCTACTGGGCCAAAAAGGTCATTGACGCCGATAA has a PBM binding z-score of 3.02.
With GCGACTGGGGCACCAGCAGGTTACCATAACTTAA the PBM binding z-score was 1.07.
For TGTCAAAGTTCAAGGGTAACGTAAGTATCCACAC, the PBM binding z-score was 2.89.
CCTACTGGGTCAAAAAGGTCATTGATGCCGATAA showed a PBM binding z-score of 3.76.
Work on TTACCAGGGTGAGCTGAGGTCGTTGATCCAACTC yielded a PBM binding z-score of 4.67.
TCTTGTACATCAACAGGAGGTTAAGAAAGATCGA was tested, and the PBM binding z-score was 0.755.
For TCTTGTAGATCAACAGGAGGTTATGAAAGATCGA, the PBM binding z-score was 0.76.
TCATATAGGTAATACAGGTGGAAGTCGGCATCTA showed a PBM binding z-score of 0.353.
For GCTATTAGTTGAAAGGGCCACCGAATGATTCTCG, the PBM binding z-score was 0.0196.
Work on CCTATTAGTTGACTATAAGGGCAACCGAAGCTCG yielded a PBM binding z-score of 1.79.
TATACAGGGTCAAAGGACAGAGTACGAATGTCGA was tested, and the PBM binding z-score was 3.7.
Work on CCTCGGAGGACAACAAGAGGTCAGAGCTGCCAGA yielded a PBM binding z-score of 2.86.
For TCTATTAGTTGAAGCGCAACCGACGAGTCCGTTT, the PBM binding z-score was -0.201.
For ACAATGAGGTTATACGTAGATCAGGGAAGAAAGT, the PBM binding z-score was 2.13.
ATCTCTAGGTAACCAAGTTAAGTGAATGCCGAAC showed a PBM binding z-score of 0.825.
Work on ATCTCCAGGTAACCAAGTTCAGTGAATGCCGAAC yielded a PBM binding z-score of 1.96.
TCTACTAGGTCAGTTGGTCAGCTAACGAGCTGCC showed a PBM binding z-score of 1.28.
GCATATAGGTAATACAAGTTGAAAGTCCGATTGT gave a PBM binding z-score of 1.76.
Work on TAGCCTAGGTCATGGGCCAATATACCACGCGAAC yielded a PBM binding z-score of 3.1.
GCGACTGGGGCAAAGCAGGTTACCCTAAGGTTGG was tested, and the PBM binding z-score was 2.85.
With CAAACTAGGTCACCGGAACGTCAAAGTCCGCATG the PBM binding z-score was 3.55.
ATCTCTAGTTAAAAGTTCAGTGAATCCCGAGGAT was tested, and the PBM binding z-score was 0.672.
For ATACCAAGGAGATCGTGAGGTCGTTGATACTAAC, the PBM binding z-score was 2.37.

What follows are sequences tested on THRa homodimer (NR concentration 90 nM) in the same assay as above.
In short: as §1
For CGTCCAAGGTTAGAGAGGTCAGTGAATGCCGAGT, the PBM binding z-score was 1.3.
TCTAGCTGGCCAGAGGGTCACTCAAGAGGTACGG gave a PBM binding z-score of -0.56.
Sequence TCTATTAGTTGAGTAGGGCAACCGAAACAGCGGA has a PBM binding z-score of -0.445.
With GGAACGAGGGCAAAGTTGAGAGCATCTGTCGACG the PBM binding z-score was -0.419.
CCTATGAGTTGACCATAAGGGCAACCGAAGCTCG showed a PBM binding z-score of 1.04.
In the case of CAAACTAGGTCACGAAAGGTCAAAGTAGAATGAC, the PBM binding z-score is reported as 2.65.
In the case of GCTAGCAGGACATTTGGGTCACTCAATGACGGGC, the PBM binding z-score is reported as 0.828.
With GCGACTGGGGCAAAGCAGGTTACCAAAAGGTTGG the PBM binding z-score was -0.199.
Sequence CCTAGTTCGTCAGGAGGTCACACACCGGATATGA has a PBM binding z-score of 2.68.
For GCTGCTAGGTCAATTGATGGTCAGCTAAAGCTCG, the PBM binding z-score was -0.157.
With TCTTGTACATCAAAGGTTAAGAAAGCCGAAGCCT the PBM binding z-score was -0.039.
ACTAGTTGGTCAGCTGACGTCACACACAATTCGG gave a PBM binding z-score of 0.155.
Work on ATATGTAGGTTATCGGGTCGTTCAGTTTGCGCAT yielded a PBM binding z-score of 1.55.
Work on TCTTGTAGATCCATAGAGGTTAAGAAAGTGCGCT yielded a PBM binding z-score of -0.276.
For TCTGCTAGGTCACCGATGGTCAGCTAATCTGCTA, the PBM binding z-score was 1.23.
Sequence AGTCAAAGTTCAGGACGAGCTAACGTAAAGCACG has a PBM binding z-score of 0.278.
For ACTATGAGTTGACTTAGGGCAACCGATACGACGC, the PBM binding z-score was 0.414.
Sequence CCTACTGGGCCAAAAAGGTCATTGACGCCGATAA has a PBM binding z-score of 0.658.
Sequence GCGACTGGGGCACCAGCAGGTTACCATAACTTAA has a PBM binding z-score of -0.0837.
TGTCAAAGTTCAAGGGTAACGTAAGTATCCACAC was tested, and the PBM binding z-score was 0.138.
Sequence CCTACTGGGTCAAAAAGGTCATTGATGCCGATAA has a PBM binding z-score of 1.1.
For TTACCAGGGTGAGCTGAGGTCGTTGATCCAACTC, the PBM binding z-score was 1.57.
For TCTTGTACATCAACAGGAGGTTAAGAAAGATCGA, the PBM binding z-score was -0.281.
With TCTTGTAGATCAACAGGAGGTTATGAAAGATCGA the PBM binding z-score was -0.681.
For TCATATAGGTAATACAGGTGGAAGTCGGCATCTA, the PBM binding z-score was 0.0491.
GCTATTAGTTGAAAGGGCCACCGAATGATTCTCG was tested, and the PBM binding z-score was -0.402.
For CCTATTAGTTGACTATAAGGGCAACCGAAGCTCG, the PBM binding z-score was 0.969.
TATACAGGGTCAAAGGACAGAGTACGAATGTCGA showed a PBM binding z-score of 1.21.
With CCTCGGAGGACAACAAGAGGTCAGAGCTGCCAGA the PBM binding z-score was 0.992.
TCTATTAGTTGAAGCGCAACCGACGAGTCCGTTT was tested, and the PBM binding z-score was -0.12.
With ACAATGAGGTTATACGTAGATCAGGGAAGAAAGT the PBM binding z-score was 0.593.
Work on ATCTCTAGGTAACCAAGTTAAGTGAATGCCGAAC yielded a PBM binding z-score of 0.542.
With ATCTCCAGGTAACCAAGTTCAGTGAATGCCGAAC the PBM binding z-score was 1.31.
TCTACTAGGTCAGTTGGTCAGCTAACGAGCTGCC gave a PBM binding z-score of 0.622.
GCATATAGGTAATACAAGTTGAAAGTCCGATTGT was tested, and the PBM binding z-score was -0.418.
With TAGCCTAGGTCATGGGCCAATATACCACGCGAAC the PBM binding z-score was 1.43.
GCGACTGGGGCAAAGCAGGTTACCCTAAGGTTGG gave a PBM binding z-score of 0.12.
In the case of CAAACTAGGTCACCGGAACGTCAAAGTCCGCATG, the PBM binding z-score is reported as 1.88.
With ATCTCTAGTTAAAAGTTCAGTGAATCCCGAGGAT the PBM binding z-score was 0.242.
In the case of ATACCAAGGAGATCGTGAGGTCGTTGATACTAAC, the PBM binding z-score is reported as 1.63.
